Data from PubChem BioAssay (EPA / NIEHS).
Records with an inconclusive call do not appear. Active and inactive are the calls of the source. The calls were made as follows: active = hit-call score of the fitted dose curve at least 0.9, where 1 is the maximum; inconclusive = response in the unintended direction; inactive = score below 0.9.

read-out: Cytochrome P450 3A4 (Homo sapiens) (UniProt P08684); test: CLD_CYP3A4_6hr: CellzDirect (CLD) Gene Expression Assay for xenobiotic metabolism (CYP3A4) at 6 hours (AID 2283680)
Method: CLD_6hr is a cell-based, multiplexed-readout assay that uses hepatocyte, a human liver primary cell, with measurements taken at 6 hours after chemical dosing in a 96-well plate.CLD_CYP3A4_6hr is one of 16 assay component(s) measured or calculated from the CLD_6hr assay. It is designed to make measurements of mRNA induction, a form of inducible reporter, as detected with chemiluminescence signals by Quantitative Nuclease Protection Assay (qNPA) technology.Data from the assay component CLD_CYP3A4_6hr was analyzed at the endpoint, CLD_CYP3A4_6hr, in the positive analysis fitting direction relative to DMSO as the negative control and baseline of activity. Using a type of inducible reporter, gain-of-signal activity can be used to understand changes in the reporter gene as they relate to the gene CYP3A4. Furthermore, this assay endpoint can be referred to as a primary readout. To generalize the intended target to other relatable targets, this assay endpoint is annotated to the cyp intended target family, where subfamily is xenobiotic metabolism.
Human hepatocyte cultures were treated daily for two consecutive days with fresh dosing solutions containing appropriate concentrations of the 320 ToxCast chemicals (chemical identities were blinded to CellzDirect and other ToxCast collaborators), vehicle control (0.2% DMSO), and positive control inducers as summarized in Table 1. Due to the large number of treatment groups and chemicals examined, the ToxCast chemicals were divided into two groups (spanning two independent cultures of hepatocytes from separate donor preparations (Hu778: ToxCast plates 1 and 2; Hu776: ToxCast plates 3 and 4). Each preparation of human hepatocyte cultures was treated with respective vehicle control, medium only control, set of six positive controls/reference chemicals for the five hepatic receptor pathways, and a subset of eight of the ToxCast chemicals (indoxacarb, pyrithiobac-sodium, norflurazon, cyhalofop-butyl, methomyl, thiram, acetochlor, and propiconazole). These replicate data, coupled with internal replicates designed within the blinded ToxCast chemical library, provided additional data to evaluate interindividual differences between hepatocyte preparations and their potential impact on chemical profiles.Cell morphology and integrity were evaluated using phase-contrast microscopy as an indicator of hepatocyte cell health (Tyson & Green, 1987). Cultures for each treatment group (i.e., media, vehicle [0.2% DMSO], positive control inducers [multiple concentrations], and the ToxCast chemicals [multiple concentrations]) were observed and cell morphology was assessed relative to vehicle control cultures at each harvest time point (0, 6, 24, or 48 h). […] Images were evaluated at the conclusion of the study to assess changes in cell integrity and account for the effects of chemical exposure on uncharacteristic changes in concentration-dependent gene expression profiles. The results from these determinations of apparent cytotoxicity were annotated (yes/no) alongside the corresponding qNPA data for reference.At the conclusion of each treatment period, hepatocyte cultures (96-well) were washed with 1 volume of HBSS, lysed by addition of 25 ul ArrayPlate lysis buffer (HTG, Tucson, AZ), and 70 ul/well of Denaturation Oil, denatured by incubation at 95C for 10 min, and frozen at approximately -70C until analysis by nuclease protection assay (qNPA) (Roberts et al., 2007). For qNPA analysis, cell lysates were thawed at 50C for approximately 30 min, qNPA probes were added, and samples were incubated at 95C for 10 min to begin the detection process by denaturing the target RNA, dissociating the duplexes and secondary structure hybridization. At the conclusion of the hybridization period, S1 nuclease reagent was added to each sample to digest all nonprotected nucleotides at 50C for 60-90 min. […]

Sequence of Cytochrome P450 3A4 (Homo sapiens) (P08684 whole entry, looked up): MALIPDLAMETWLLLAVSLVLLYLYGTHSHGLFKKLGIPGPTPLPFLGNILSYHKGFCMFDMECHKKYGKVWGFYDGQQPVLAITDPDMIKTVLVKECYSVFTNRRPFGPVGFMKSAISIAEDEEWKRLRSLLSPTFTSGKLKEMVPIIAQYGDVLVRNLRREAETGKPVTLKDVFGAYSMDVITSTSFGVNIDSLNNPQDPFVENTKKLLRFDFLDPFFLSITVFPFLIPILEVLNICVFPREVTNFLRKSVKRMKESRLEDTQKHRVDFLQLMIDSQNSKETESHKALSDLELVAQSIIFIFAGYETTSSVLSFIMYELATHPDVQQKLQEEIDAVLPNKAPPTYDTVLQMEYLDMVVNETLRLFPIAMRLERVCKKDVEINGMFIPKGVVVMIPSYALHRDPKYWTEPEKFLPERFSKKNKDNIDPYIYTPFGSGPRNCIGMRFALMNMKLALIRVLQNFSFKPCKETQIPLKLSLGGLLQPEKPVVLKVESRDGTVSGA

**Q.** Which AC50 does the source give for `C#CCOS(=O)OC1CCCCC1Oc1ccc(C(C)(C)C)cc1` (stereo not drawn) here?
**A.** 1.89 µM (active)

**Q.** With `CC(C)Oc1cc(-n2nc(C(C)(C)C)oc2=O)c(Cl)cc1Cl` as the compound, how does the AC50 read?
**A.** 1.89 µM (active)

**Q.** For `CCON=C(CC)C1=C(O)CC(c2c(C)cc(C)cc2C)CC1=O` (stereo not drawn), which outcome is on record?
**A.** inactive

**Q.** `C=CC1(C)OC(=O)N(c2cc(Cl)cc(Cl)c2)C1=O` (stereo not drawn) was tested. Which outcome did it give?
**A.** inactive

**Q.** How did the outcome turn out when `CCCCOC(=O)c1ccccc1C(=O)OCCCC` was run?
**A.** inactive

**Q.** Which AC50 does the source give for `CCCCNC(=O)OCC#CI` here?
**A.** 1.89 µM (active)

**Q.** Which outcome does the source give for `COP(=S)(OC)Oc1nc(Cl)c(Cl)cc1Cl` here?
**A.** inactive

**Q.** For `COC(=O)N(OC)c1ccccc1COc1ccn(-c2ccc(Cl)cc2)n1`, which outcome is on record?
**A.** inactive

**Q.** How did the outcome turn out when `N#CC(CCc1ccc(Cl)cc1)(Cn1cncn1)c1ccccc1` (stereo not drawn) was run?
**A.** inactive

**Q.** With `CNC(=S)S` as the compound, how does the outcome read?
**A.** inactive

**Q.** `Cc1c(F)c(F)c(COC(=O)C2C(/C=C(\Cl)C(F)(F)F)C2(C)C)c(F)c1F` (stereo not drawn) was tested. Which outcome did it give?
**A.** inactive

**Q.** `CCCN(CCC)c1c([N+](=O)[O-])cc(S(N)(=O)=O)cc1[N+](=O)[O-]` was tested. Which outcome did it give?
**A.** inactive

**Q.** How did the AC50 turn out when `COc1cnc(OC)n2nc(NS(=O)(=O)c3c(OCC(F)F)cccc3C(F)(F)F)nc12` was run?
**A.** 8.34 µM (active)

**Q.** With `CCOc1cc(Oc2ccc(C(F)(F)F)cc2Cl)ccc1[N+](=O)[O-]` as the compound, how does the AC50 read?
**A.** 5.4 µM (active)

**Q.** For `COc1nc(C)nc(NC(=O)NS(=O)(=O)c2ccccc2CCC(F)(F)F)n1`, which outcome is on record?
**A.** inactive

**Q.** For `CCOC(=O)CC(SP(=S)(OC)OC)C(=O)OCC` (stereo not drawn), which outcome is on record?
**A.** inactive

**Q.** Which outcome does the source give for `COC(=O)C(C)Oc1ccc(Oc2ccc(Cl)cc2Cl)cc1` (stereo not drawn) here?
**A.** inactive

**Q.** How did the outcome turn out when `COP(N)(=O)SC` (stereo not drawn) was run?
**A.** inactive

**Q.** With `CC(C)C1(C)N=C(c2nc3ccccc3cc2C(=O)O)NC1=O` (stereo not drawn) as the compound, how does the outcome read?
**A.** inactive

**Q.** Which outcome does the source give for `C=CCC1=C(C)C(OC(=O)C2C(C=C(C)C)C2(C)C)CC1=O` (stereo not drawn) here?
**A.** inactive

**Q.** How did the outcome turn out when `COc1nc(NC(C)C)nc(NC(C)C)n1` was run?
**A.** inactive

**Q.** With `CCCC1COC(Cn2cncn2)(c2ccc(Cl)cc2Cl)O1` (stereo not drawn) as the compound, how does the outcome read?
**A.** inactive

**Q.** With `CON(C)C(=O)Nc1ccc(Cl)c(Cl)c1` as the compound, how does the outcome read?
**A.** inactive

**Q.** `CCc1nn(C)c(C(=O)NCc2ccc(C(C)(C)C)cc2)c1Cl` was tested. Which outcome did it give?
**A.** inactive

**Q.** For `CCOC(=O)C(Cl)Cc1cc(-n2nc(C)n(C(F)F)c2=O)c(F)cc1Cl` (stereo not drawn), which outcome is on record?
**A.** inactive

**Q.** With `CC1=C(C(=O)Nc2ccccc2)SCCO1` as the compound, how does the outcome read?
**A.** inactive

**Q.** With `CNC(=O)ON=CC(C)(C)SC` as the compound, how does the outcome read?
**A.** inactive

**Q.** How did the outcome turn out when `OC(c1ccc(Cl)cc1)(c1cncnc1)c1ccccc1Cl` (stereo not drawn) was run?
**A.** inactive

**Q.** With `COc1nc(C)nc(NC(=O)NS(=O)(=O)c2ccccc2Cl)n1` as the compound, how does the outcome read?
**A.** inactive

**Q.** With `Cc1ccc(-c2c(Cl)nc(C#N)n2S(=O)(=O)N(C)C)cc1` as the compound, how does the AC50 read?
**A.** 1.89 µM (active)

**Q.** `N#Cc1nn(-c2c(Cl)cc(C(F)(F)F)cc2Cl)c(N)c1S(=O)C(F)(F)F` (stereo not drawn) was tested. Which outcome did it give?
**A.** inactive

**Q.** With `COC(=O)C=C(C)OP(=O)(OC)OC` as the compound, how does the outcome read?
**A.** inactive

**Q.** For `CCNc1nc(Cl)nc(NC(C)C)n1`, which AC50 is on record?
**A.** 20 µM (active)
